# Results as given in PubChem BioAssay AID624139 (Broad Institute, 2012).
# In all, about 17,000 compounds went through this assay and about 220 (1.3%) were called active.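 How the source made its calls: active means spot fluorescence over background significantly raised, with a chance value under 7% in all four replicate spots of the compound; inactive means the rest.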 This excerpt belongs to a sample that is enriched for actives.
# Target: Nuclear factor NF-kappa-B p105 subunit (Homo sapiens) (UniProt P19838)
# Assay: small molecules binding NF-kappa-B p105/p50 – biochemical, small molecule microarray, anti-His fluorescence, primary screen (AID 624139);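 further: probe protein is his-tagged human p50 processed subunit at 1 µg/ml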
# Nuclear factor NF-kappa-B p105 subunit (Homo sapiens), sequence (P19838 1-433 limits assumed): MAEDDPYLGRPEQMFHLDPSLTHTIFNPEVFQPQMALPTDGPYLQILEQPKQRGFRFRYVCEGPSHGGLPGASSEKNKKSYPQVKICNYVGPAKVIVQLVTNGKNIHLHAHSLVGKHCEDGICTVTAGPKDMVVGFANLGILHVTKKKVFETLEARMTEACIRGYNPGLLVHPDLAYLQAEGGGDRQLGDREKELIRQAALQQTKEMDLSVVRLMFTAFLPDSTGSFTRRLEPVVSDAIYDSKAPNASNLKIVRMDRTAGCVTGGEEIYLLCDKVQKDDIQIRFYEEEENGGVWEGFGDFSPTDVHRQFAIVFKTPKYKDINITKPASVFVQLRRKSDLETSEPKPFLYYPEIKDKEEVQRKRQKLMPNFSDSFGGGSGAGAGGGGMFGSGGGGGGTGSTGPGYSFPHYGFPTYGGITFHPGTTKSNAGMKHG
row,SMILES,outcome
1,C[C@H]1CCCCO[C@H](CN(C)C)[C@@H](C)CN([C@@H](C)CO)C(=O)c2cc(NC(=O)CCCN(C)C)ccc2O1,inactive
2,C[C@@H]1CN([C@@H](C)CO)C(=O)c2cc(NS(C)(=O)=O)ccc2O[C@@H](C)CCCCO[C@@H]1CN(C)S(=O)(=O)c1cn(C)cn1,inactive
3,C[C@@H]1CCCCO[C@H](CN(C)C(=O)NC2CCCCC2)[C@H](C)CN([C@@H](C)CO)C(=O)c2cc(NC(=O)C3CCCCC3)ccc2O1,active
4,Cc1ccc(N(C(=O)COc2ccccc2[N+](=O)[O-])C2C=CS(=O)(=O)C2)cc1 (configuration not stated),inactive
5,C[C@@H]1CN([C@H](C)CO)C(=O)c2cc(NC(=O)CCCN(C)C)ccc2O[C@H]1CN(C)Cc1ccc(C(=O)O)cc1,inactive
6,C[C@@H]1CCCCO[C@@H](CN(C)Cc2ccc(Cl)c(Cl)c2)[C@@H](C)CN([C@@H](C)CO)C(=O)c2cc(NS(C)(=O)=O)ccc2O1,inactive
7,C=C(CC/C=C(\C)C(=O)O)C1(O)CC=C(C)CC1 (configuration not stated),inactive
8,COc1ccccc1NC(=O)c1ccc(OCC(=O)O)cc1,inactive
9,COc1ccc(C#Cc2ccc3c(c2)[C@]2(C(=O)N3)[C@H](c3ccccc3OCCO)N3[C@H](c4ccccc4)[C@H](c4ccccc4)OC(=O)[C@H]3[C@@H]2C(=O)N2CCCCCCC2)cc1,active
10,C[C@@H]1CCCCO[C@H](CN(C)C(=O)Nc2cccc3ccccc23)[C@@H](C)CN([C@H](C)CO)C(=O)c2cc(NS(=O)(=O)c3cccs3)ccc2O1,inactive
11,O=c1c(-c2ccc(O[C@@H]3O[C@H](CO)[C@@H](O)[C@H](O)[C@H]3O)cc2)coc2c([C@@H]3O[C@H](CO)[C@@H](O)[C@H](O)[C@H]3O)c(O)cc(O)c12,inactive
12,COc1ccc(CN(C)C[C@H]2Oc3ccc(NC(=O)CCN4CCOCC4)cc3C(=O)N([C@@H](C)CO)C[C@H]2C)cc1,inactive
13,Cc1noc(C)c1NC(=O)Nc1ccc2c(c1)C(=O)N([C@H](C)CO)C[C@H](C)[C@H](CN(C)C(=O)C1CCCCC1)OCCCC[C@@H](C)O2,inactive
14,C[C@H]1CCCCO[C@@H](CN(C)Cc2ccncc2)[C@@H](C)CN([C@@H](C)CO)C(=O)c2cc(NC(=O)Nc3ccc(F)cc3)ccc2O1,inactive
15,Cc1noc(C)c1S(=O)(=O)Nc1ccc2c(c1)CC(=O)N([C@H](C)CO)C[C@@H](C)[C@@H](CN(C)C)O2,inactive
16,C[C@H](CO)N1C[C@H](C)[C@H](CN(C)C(=O)NC2CCCCC2)Oc2ccc(NC(=O)c3ccncc3)cc2CC1=O,inactive
17,COCCCNC(=O)[C@@]1(C)c2ccccc2C(=O)N(Cc2ccc(OC(F)(F)F)cc2)[C@H]1c1ccc(CO)cc1,inactive
18,C=CCn1c(=O)c(C(=O)NCc2ccccn2)c(O)c2ccccc21,inactive
19,CCOC(=O)c1sc(NC(=S)Nc2ccc3c(c2)OCCO3)c(C(=O)OCC)c1C,inactive
20,CN(C)c1nc(Nc2nc3ccccc3[nH]2)nc(N(C)C)n1,inactive
21,CCOC(=O)Cc1csc(NC(=O)c2sc3cccc(F)c3c2Cl)n1,inactive

row,SMILES,outcome
1,C[C@H](CO)N1C[C@H](C)[C@@H](CN(C)C(=O)Nc2ccccc2)Oc2ccc(N(C)C)cc2C1=O,inactive
2,CC(C)NC(=O)N(C)C[C@H]1Oc2ccc(NS(=O)(=O)c3cn(C)cn3)cc2CC(=O)N([C@@H](C)CO)C[C@H]1C,inactive
3,O=C1O[C@@H](c2ccccc2)[C@@H](c2ccccc2)N2[C@@H](c3ccc(OCCO)cc3)[C@]3(C(=O)Nc4ccc(C#CCCO)cc43)[C@@H](C(=O)O)[C@H]12,inactive
4,COc1cc(/C(C)=C/C(C)=C\C(=O)O)oc(=O)c1C,inactive
5,Cc1sc2nc(SCC(=O)Nc3ccccc3C(F)(F)F)nc(N)c2c1C,inactive
6,C[C@H](CO)N1C[C@H](C)[C@H](CN(C)C(=O)Nc2ccccc2C(F)(F)F)OCc2cn(nn2)CCCC1=O,inactive
7,C[C@@H]1CN([C@H](C)CO)C(=O)c2cccc(NS(=O)(=O)c3ccc(Cl)cc3)c2O[C@@H]1CN(C)C(=O)Nc1cccc2ccccc12,inactive
8,C[C@H]1CCCCO[C@H](CN(C)C(=O)CCC(F)(F)F)[C@@H](C)CN([C@@H](C)CO)C(=O)c2cc(NC(=O)Cc3ccccc3)ccc2O1,inactive
9,COc1ccc(CN(C)C[C@H]2Oc3ccc(NC(=O)Cc4ccccc4)cc3CC(=O)N([C@@H](C)CO)C[C@@H]2C)cc1,inactive
10,C[C@@H]1CCCCO[C@H](CN(C)C)[C@@H](C)CN([C@H](C)CO)C(=O)c2cc(N(C)C)ccc2O1,inactive
11,C[C@@H]1CCCCO[C@H](CN(C)C(=O)CCC(F)(F)F)[C@@H](C)CN([C@@H](C)CO)C(=O)c2cc(NC(=O)c3ccncc3)ccc2O1,active
12,N#Cc1c(SCC(=O)Nc2ccccc2)ncc2cc3ccccc3nc12,inactive
13,O=C(c1ccc(F)cc1)C1CCN(CCCCc2ccccc2)CC1,inactive
14,COC(=O)c1c(NC(=O)c2cc(-c3ccccn3)nc3c(C)cc(C)cc23)sc(C)c1C,inactive
15,C[C@H]1CCCCO[C@@H](CN(C)C(=O)Nc2ccccc2)[C@@H](C)CN([C@@H](C)CO)C(=O)c2cc(NC(=O)CCC(F)(F)F)ccc2O1,inactive
16,O=C(Cn1c(-c2ccccn2)nc2ccccc21)NCCN1CCOCC1,inactive
17,O=C1O[C@@H](c2ccccc2)[C@@H](c2ccccc2)N2[C@@H](c3ccccc3OCCO)[C@]3(C(=O)Nc4ccc(C#CC5(O)CCCCCC5)cc43)[C@@H](C(=O)N3CCCCCCC3)[C@H]12,inactive
18,C[C@@H]1CCCCO[C@@H](CN(C)Cc2ccncc2)[C@H](C)CN([C@@H](C)CO)C(=O)c2cc(NS(=O)(=O)c3ccccc3)ccc2O1,inactive
19,COc1ccc(NC(=O)O[C@H]2[C@H](OC(=O)Nc3ccc4c(c3)OCO4)[C@@H](OC(=O)Nc3ccc4c(c3)OCO4)[C@@H](OC)O[C@@H]2CO)cc1,inactive
20,S=C(NCc1ccco1)N1CCN(c2ncccn2)CC1,inactive
21,CC(C)NC(=O)N(C)C[C@H]1OCCCC[C@H](C)Oc2ccc(NC(=O)CCC(F)(F)F)cc2C(=O)N([C@@H](C)CO)C[C@@H]1C,inactive

row,SMILES,outcome
1,C[C@@H]1CN([C@H](C)CO)C(=O)Cc2cc(NC(=O)CCN3CCOCC3)ccc2O[C@H]1CN(C)Cc1ccncc1,inactive
2,COc1cccc(OC)c1C(=O)NC(=S)NCc1ccco1,inactive
3,NC(=O)CSc1nnc(-c2ccccc2F)n1-c1ccccc1,inactive
4,C#Cc1ccc([C@H]2C=C(C(=O)O)O[C@@H](OCC)[C@@H]2CCCO)cc1,inactive
5,CC(C)NC(=O)Nc1ccc2c(c1)C(=O)N([C@H](C)CO)C[C@@H](C)[C@H](CN(C)S(C)(=O)=O)O2,inactive
6,C[C@@H]1CN([C@H](C)CO)C(=O)CCCn2nncc2CO[C@@H]1CN(C)C,inactive
7,CO[C@H]1O[C@H](CO)[C@@H](OC(=O)Nc2ccccc2)[C@H](OC(=O)Nc2ccc3c(c2)OCO3)[C@H]1OC(=O)Nc1ccc2c(c1)OCO2,inactive
8,C[C@@H]1CN([C@H](C)CO)C(=O)Cc2cc(NS(=O)(=O)c3ccc(Cl)cc3)ccc2O[C@@H]1CN(C)S(=O)(=O)c1ccc(Cl)cc1,inactive
9,Cc1cc(C)c(NC(=O)CCCC(=O)O)c(C)c1,inactive
10,Cc1c(C(=O)NC(=S)NCc2cccnc2)oc2ccccc12,inactive
11,O=C(CS(=O)(=O)c1ccccc1)Nc1ccc2c(c1)OCCO2,inactive
12,C[C@@H]1CN([C@H](C)CO)C(=O)Cc2cc(NC(=O)Cc3cn(C)c4ccccc34)ccc2O[C@@H]1CN(C)Cc1ccc(C(F)(F)F)cc1,inactive
13,CC(C)NC(=O)Nc1ccc2c(c1)C(=O)N([C@@H](C)CO)C[C@@H](C)[C@H](CN(C)C(=O)Cc1ccccc1)OCCCC[C@H](C)O2,inactive
14,C[C@H]1CN([C@@H](C)CO)C(=O)c2cc(NC(=O)NC3CCCCC3)ccc2O[C@@H]1CN(C)S(=O)(=O)c1cccs1,inactive
15,Cc1noc(C)c1S(=O)(=O)Nc1ccc2c(c1)CC(=O)N([C@@H](C)CO)C[C@@H](C)[C@@H](CN(C)C(=O)Nc1ccc(C(F)(F)F)cc1)O2,inactive
16,C[C@@H]1CCCCO[C@@H](CN(C)S(=O)(=O)c2ccccc2)[C@@H](C)CN([C@@H](C)CO)C(=O)c2cc(NS(=O)(=O)c3cn(C)cn3)ccc2O1,inactive
17,Cc1noc(C)c1S(=O)(=O)N(C)C[C@H]1OCCCC[C@@H](C)Oc2ccc(NC(=O)CCCN(C)C)cc2C(=O)N([C@H](C)CO)C[C@@H]1C,inactive
18,COc1ccc(S(=O)(=O)N(C)C[C@@H]2Oc3ccc(NC(=O)Cc4cn(C)c5ccccc45)cc3C(=O)N([C@H](C)CO)C[C@H]2C)cc1,inactive
19,CCC1(C)C(=O)C=C2C(=COC(C)=C2C)C1O (configuration not stated),inactive
20,C[C@@H]1CCCCO[C@H](CN(C)C(=O)CCCN(C)C)[C@H](C)CN([C@@H](C)CO)C(=O)c2cc(NS(=O)(=O)c3ccccc3)ccc2O1,inactive
